The list is not random: actives were taken first. Their share in the collection is about 4.6%.
HIF-2a block: inhibitors of HIF-2a; 786-0 RCC cells HIF-2a reporter, luciferase luminescence, overnight; inhibition, % at 18.8 µM; hit rate 0.72% among 360,000; AID 624352;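 active = inhibition of the luminescence signal of 40% or more relative to plate controls, in a single-dose primary screen at 18.75 µM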
ABHD5-PLIN5 inh: blocks binding of human ABHD5 to perilipin-5 | Q00G26+Q8WTS1 | Split G. princeps luciferase complementation, luminescence, 4 h | inhibition, % at 4 µM | hit rate 0.78% among 360,000 | AID 602281;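 active = inhibition above the mean inhibition across every tested compound plus 3 SD, cut at about 22% in these data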
Target sequence (Q00G26 whole entry, looked up): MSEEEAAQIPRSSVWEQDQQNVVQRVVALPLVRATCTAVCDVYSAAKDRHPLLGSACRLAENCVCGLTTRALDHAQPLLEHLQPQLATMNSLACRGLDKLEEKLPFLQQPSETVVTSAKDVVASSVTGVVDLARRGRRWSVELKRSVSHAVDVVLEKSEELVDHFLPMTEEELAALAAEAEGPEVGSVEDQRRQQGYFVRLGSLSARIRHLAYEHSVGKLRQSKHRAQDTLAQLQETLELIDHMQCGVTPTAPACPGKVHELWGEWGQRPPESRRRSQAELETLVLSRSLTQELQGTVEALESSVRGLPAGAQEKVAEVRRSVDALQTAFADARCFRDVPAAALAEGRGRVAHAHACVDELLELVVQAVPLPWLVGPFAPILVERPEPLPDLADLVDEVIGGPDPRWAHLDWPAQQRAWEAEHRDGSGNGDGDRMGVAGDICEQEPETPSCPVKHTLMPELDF
Target sequence (Q8WTS1 whole entry, looked up): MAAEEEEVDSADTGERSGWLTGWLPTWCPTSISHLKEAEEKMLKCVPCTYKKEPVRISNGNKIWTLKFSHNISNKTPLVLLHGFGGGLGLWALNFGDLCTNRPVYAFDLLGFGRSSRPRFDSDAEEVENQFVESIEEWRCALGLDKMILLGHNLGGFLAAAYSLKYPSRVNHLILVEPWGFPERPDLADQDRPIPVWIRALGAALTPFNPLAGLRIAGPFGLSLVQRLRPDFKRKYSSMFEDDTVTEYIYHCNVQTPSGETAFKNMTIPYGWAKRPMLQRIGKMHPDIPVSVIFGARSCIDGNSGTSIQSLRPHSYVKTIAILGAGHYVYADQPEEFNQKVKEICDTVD
CF NFkB block: inhibitors of cystic fibrosis induced NF-kB. AID 588850. hit rate 0.86% among 360,000. inhibition, % at 5 µM. KKLEB NF-kB-GFP reporter, PAF-induced, GFP fluorescence overnight;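 active = at least 50% inhibition at 5 µM, scaled per plate between neutral and stimulator controls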;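 also: PAF is a Pseudomonas aeruginosa culture filtrate used as stimulus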
Peg3 prom inh: Peg3 promoter activity inhibition | HeLa PEG-Prom luciferase reporter, luminescence, overnight | inhibition, % at 20 µM | hit rate 1.7% among 360,000;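 active = inhibition of at least 50% at 20 µM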
Mdm2-MdmX inh: human Mdm2/MdmX binding inhibition | AID 485346 | SaOS-2 split-luciferase Mdm2/MdmX complementation, luminescence | inhibition, % at 8 µM | hit rate 3% among 330,000;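 active = inhibition of at least 50% at 8 µM in the primary screen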
KKLEB tox: counter-screen for CF NF-kB inhibitors: cytotoxicity; KKLEB CF airway cells viability, ATPlite luminescence, overnight; active compounds read low; cells stimulated with P. aeruginosa culture filtrate; activity change (cytotoxicity), % at 5 µM; hit rate 0.36% among 360,000;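 active = corrected activity change at or below -50% at 5 µM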
Mdm2-MdmX conf: human Mdm2/MdmX binding inhibition, confirmed | shares compounds with Mdm2-MdmX inh | luminescent assay | inhibition, % at 8 µM | hit rate 55% among 10,000; in the data active = inhibition above about 40%
FLuc counter: full-length luciferase inhibition in Mdm2/MdmX counter-screen; shares compounds with Mdm2-MdmX inh; hit rate 77% among 6,200; inhibition, % at 8 µM; AID 504607; SaOS-2 full-length luciferase counterscreen, luminescence;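 active = mean inhibition at 8 µM reaching about 37%, which flags the compound as non-specific, limit read from the data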;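 also: p53-null SaOS-2 cells with luciferase driven by a doxycycline-inducible promoter; compound on cells about two nights before reading with doxycycline added after day one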
Hits are given with their value.

Screening CC(C)CN1CC(Br)C(=O)NC1=O (configuration not stated) returned HIF-2a block inactive, ABHD5-PLIN5 inh inactive, CF NFkB block inactive, Peg3 prom inh inactive and KKLEB tox inactive.
Screening COc1ccc(C=NCCc2ccc(OC)c(OC)c2)cc1OC returned HIF-2a block inactive, ABHD5-PLIN5 inh inactive, CF NFkB block inactive, Peg3 prom inh inactive and KKLEB tox inactive.
CCN(CC)C(=O)COc1ccc(-c2nnc(N3CCCCC3)c3ccccc23)cc1 was read as HIF-2a block inactive, ABHD5-PLIN5 inh inactive, CF NFkB block inactive, Peg3 prom inh inactive, Mdm2-MdmX inh inactive and KKLEB tox inactive.
CN(C)c1ccc(/C=N/NC(=O)c2cc(-c3ccc4c(c3)OCO4)n[nH]2)cc1 was read as HIF-2a block inactive, ABHD5-PLIN5 inh inactive, CF NFkB block inactive, Peg3 prom inh inactive, Mdm2-MdmX inh 52, KKLEB tox inactive, Mdm2-MdmX conf 54 and FLuc counter 65.
For O=C(/C=C/c1ccc(Cl)cc1)NC(=S)Nc1ccc(N2CCOCC2)c(Cl)c1 the results were HIF-2a block inactive, ABHD5-PLIN5 inh inactive, CF NFkB block inactive, Peg3 prom inh inactive, Mdm2-MdmX inh 86, KKLEB tox inactive, Mdm2-MdmX conf 44 and FLuc counter 91.
Screening COC(=O)c1cc(C(=O)OC)n(Cc2ccc(F)cc2)c1C returned HIF-2a block inactive, ABHD5-PLIN5 inh inactive, CF NFkB block inactive, Peg3 prom inh inactive, Mdm2-MdmX inh inactive and KKLEB tox inactive.
`Cc1cccc(CN2CCN(C3CN(Cc4cn(Cc5ccc(F)cc5)nn4)S(=O)(=O)C3)CC2)c1` (configuration not stated) gave HIF-2a block inactive and ABHD5-PLIN5 inh inactive.
`CCOc1ccc2[nH]c(C(=O)N/N=C/c3ccc(OC)cc3)cc2c1` gave HIF-2a block inactive, ABHD5-PLIN5 inh inactive, CF NFkB block inactive, Peg3 prom inh inactive, Mdm2-MdmX inh 53.2, KKLEB tox inactive, Mdm2-MdmX conf 56.0 and FLuc counter 95.7.
For O=C(N/N=C/c1ccc(Cl)cc1Cl)c1cccc(N2CCCC2=O)c1 the results were HIF-2a block inactive, ABHD5-PLIN5 inh inactive, CF NFkB block inactive, Peg3 prom inh inactive, Mdm2-MdmX inh inactive and KKLEB tox inactive.
For Oc1ccc(/C=N/Nc2ccc(C(F)(F)F)cn2)c(O)c1 the results were HIF-2a block inactive, ABHD5-PLIN5 inh inactive, CF NFkB block inactive, Peg3 prom inh inactive, Mdm2-MdmX inh 64, KKLEB tox inactive, Mdm2-MdmX conf inactive and FLuc counter 56.
For CC1(C)Cc2c(c(N3CCCC3)nc3sc4c(N5CCNCC5)ncnc4c23)CO1 the results were Mdm2-MdmX inh 57.5 and Mdm2-MdmX conf inactive.
Screening O=C(N/N=C/c1ccccn1)c1cc(-c2ccc(Br)cc2)nc2ccccc12 returned HIF-2a block inactive, ABHD5-PLIN5 inh inactive, CF NFkB block inactive, Peg3 prom inh 75, Mdm2-MdmX inh 84, KKLEB tox inactive, Mdm2-MdmX conf inactive and FLuc counter 46.
For COCCNC(=O)/C(C#N)=C/c1ccc(O)cc1 the results were HIF-2a block inactive, ABHD5-PLIN5 inh inactive, CF NFkB block inactive, Peg3 prom inh inactive, Mdm2-MdmX inh inactive and KKLEB tox inactive.
For OCCOCCn1c(C2CCCN2c2nc(-c3ccc(F)cc3)cs2)nc2cc(Cl)c(Cl)cc21 (configuration not stated) the results were HIF-2a block inactive, ABHD5-PLIN5 inh inactive, CF NFkB block inactive, Peg3 prom inh inactive, Mdm2-MdmX inh inactive and KKLEB tox inactive.
For O=[N+]([O-])c1cccc(/C=N/Nc2cc(Cl)nc(-c3ccccc3)n2)c1 the results were HIF-2a block inactive, ABHD5-PLIN5 inh inactive, CF NFkB block inactive, Peg3 prom inh inactive, Mdm2-MdmX inh 66.3, KKLEB tox inactive and Mdm2-MdmX conf inactive.
For CCN1CCN(Cc2ccc(NC(=O)c3cc(NC(=O)c4cc(-c5ccc(OC)cc5)n[nH]4)cc(OC)c3)cc2C(F)(F)F)CC1 the results were HIF-2a block inactive, ABHD5-PLIN5 inh inactive, CF NFkB block inactive, Peg3 prom inh inactive, Mdm2-MdmX inh 95, KKLEB tox inactive and Mdm2-MdmX conf inactive.
For COC(=O)[C@@]1(Cc2ccc(F)cc2)[C@H]2c3cc(C(=O)N4CCCC4)n(CCCNc4ncc(C(F)(F)F)cc4Cl)c3C[C@H]2CN1C(=O)c1ccccc1 the results were HIF-2a block inactive, ABHD5-PLIN5 inh inactive, CF NFkB block inactive, Peg3 prom inh inactive, Mdm2-MdmX inh 62, KKLEB tox inactive and Mdm2-MdmX conf inactive.
For Cc1ccsc1C(=O)N1CCCC1(C)C(=O)NCC(C)C (configuration not stated) the results were HIF-2a block inactive, ABHD5-PLIN5 inh inactive, CF NFkB block inactive, Peg3 prom inh inactive and KKLEB tox inactive.
COc1ccc(O)c(/C=N/NC(=O)c2ccc(OCc3cccc(Br)c3)cc2)c1 was read as HIF-2a block inactive, ABHD5-PLIN5 inh inactive, CF NFkB block inactive, Peg3 prom inh inactive, Mdm2-MdmX inh 67.9, KKLEB tox inactive, Mdm2-MdmX conf 69.2 and FLuc counter inactive.
COc1ccccc1CCNC(=O)CSc1nc(-c2ccco2)cc(C(F)(F)F)n1 was read as HIF-2a block inactive, ABHD5-PLIN5 inh inactive, CF NFkB block inactive, Peg3 prom inh inactive, Mdm2-MdmX inh 76.2, KKLEB tox inactive, Mdm2-MdmX conf 43.0 and FLuc counter 83.3.
CNC(=S)NCc1ccc2[nH]c3c(c2c1)CCCC3 was read as HIF-2a block inactive, ABHD5-PLIN5 inh inactive, CF NFkB block inactive, Peg3 prom inh inactive, Mdm2-MdmX inh inactive and KKLEB tox inactive.
Nc1c(C(=O)OCC2CCCO2)c2nc3ccccc3nc2n1-c1ccc2c(c1)OCCO2 (configuration not stated) was read as Mdm2-MdmX inh inactive.
Screening O=C(OCn1ncc(Br)c(Br)c1=O)c1ccc(F)cc1 returned HIF-2a block 93, ABHD5-PLIN5 inh inactive, CF NFkB block 93, Peg3 prom inh 109, Mdm2-MdmX inh 99, KKLEB tox -104, Mdm2-MdmX conf 100 and FLuc counter inactive.
Screening CC(C)N1CCc2c(sc(NC(=O)c3ccc(S(=O)(=O)N4CCc5ccccc54)cc3)c2C(N)=O)C1 returned HIF-2a block inactive, ABHD5-PLIN5 inh inactive, CF NFkB block inactive, Peg3 prom inh 98, Mdm2-MdmX inh 100, KKLEB tox inactive and Mdm2-MdmX conf inactive.
`O=C(Nc1ccccc1NC(=O)c1c(F)c(F)c(F)c(F)c1F)c1c(F)c(F)c(F)c(F)c1F` gave HIF-2a block inactive, ABHD5-PLIN5 inh inactive, CF NFkB block inactive, Peg3 prom inh 68.4, Mdm2-MdmX inh 54.4, KKLEB tox inactive, Mdm2-MdmX conf inactive and FLuc counter 40.5.
